# Measured values published in the supplement of paper PMC4466140.
# What was measured:
# Experiment in all cases: SPOT peptide array binding signal intensity (averaged, normalized) (arbitrary units (background-subtracted, floor 0; scale differs between SH3 domains)); higher = stronger binding of the SH3 domain to the peptide
# ScBbc1 = target: ScBbc1
# Method in brief: (§1)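 To measure binding, SH3 domains from four yeast species were fused to GST, expressed in E. coli BL21(DE3) and purified on glutathione Sepharose. Each domain was incubated at 10 μg/ml overnight at 4°C on cellulose membranes with synthetic 15-mer peptides whose cysteines were replaced by serines. Anti-GST antibody, an HRP anti-mouse secondary and luminol were used for detection, and images were quantified with Genespotter. Reported binding signal is normalized, background-subtracted spot intensity averaged over replicates, in arbitrary units that differ between domains.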
# ScBem1-D1 = target: ScBem1-D1
# Method in brief: as §1
# ScBzz1-D1 = target: ScBzz1-D1
# Method in brief: as §1
# ScBzz1-D2 = target: ScBzz1-D2
# Method in brief: as §1
# ScCyk3 = target: ScCyk3
# Method in brief: as §1
# ScFus1 = target: ScFus1
# Method in brief: as §1
# ScHof1 = target: ScHof1
# Method in brief: as §1
# ScHse1 = target: ScHse1
# Method in brief: as §1
# ScLsb1 = target: ScLsb1
# Method in brief: as §1
# ScLsb2 = target: ScLsb2
# Method in brief: as §1
# ScLsb3 = target: ScLsb3
# Method in brief: as §1
# ScLsb4 = target: ScLsb4
# Method in brief: as §1
# ScMyo3 = target: ScMyo3
# Method in brief: as §1
# ScMyo5 = target: ScMyo5
# Method in brief: as §1
# ScNbp2 = target: ScNbp2
# Method in brief: as §1
# ScPex13 = target: ScPex13
# Method in brief: as §1
# ScRvs167 = target: ScRvs167
# Method in brief: as §1
# ScSho1 = target: ScSho1
# Method in brief: as §1
# ScSla1-D1-D2 = target: ScSla1-D1-D2
# Method in brief: as §1
# ScSla1-D3 = target: ScSla1-D3
# Method in brief: as §1
# SpAbp1-D1 = target: SpAbp1-D1
# Method in brief: as §1
# SpBbc1 = target: SpBbc1
# Method in brief: as §1
# SpBzz1-D1 = target: SpBzz1-D1
# Method in brief: as §1
# SpBzz1-D2 = target: SpBzz1-D2
# Method in brief: as §1
# SpCyk3 = target: SpCyk3
# Method in brief: as §1
# SpHof1 = target: SpHof1
# Method in brief: as §1
# SpHof1-2 = target: SpHof1-2
# Method in brief: as §1
# SpHof1-3 = target: SpHof1-3
# Method in brief: as §1
# SpHse1 = target: SpHse1
# Method in brief: as §1
# SpLsb1 = target: SpLsb1
# Method in brief: as §1
# SpLsb4 = target: SpLsb4
# Method in brief: as §1
# SpMyo1 = target: SpMyo1
# Method in brief: as §1
# SpNbp2 = target: SpNbp2
# Method in brief: as §1
# SpPex13 = target: SpPex13
# Method in brief: as §1
# SpRvs167 = target: SpRvs167
# Method in brief: as §1
# SpSla1-D1-D2 = target: SpSla1-D1-D2
# Method in brief: as §1
# SpSla1-D3 = target: SpSla1-D3
# Method in brief: as §1
binder,measurement,setting,value
VPVAPPPPPASLGQS,SPOT peptide array binding signal intensity,ScBbc1,2.5
same,SPOT peptide array binding signal intensity,ScBem1-D1,0.5
same,SPOT peptide array binding signal intensity,ScBzz1-D1,3
same,SPOT peptide array binding signal intensity,ScBzz1-D2,8.5
same,SPOT peptide array binding signal intensity,ScCyk3,≤ 0
same,SPOT peptide array binding signal intensity,ScFus1,≤ 0
same,SPOT peptide array binding signal intensity,ScHof1,≤ 0
same,SPOT peptide array binding signal intensity,ScHse1,4
same,SPOT peptide array binding signal intensity,ScLsb1,≤ 0
same,SPOT peptide array binding signal intensity,ScLsb2,≤ 0
same,SPOT peptide array binding signal intensity,ScLsb3,≤ 0
same,SPOT peptide array binding signal intensity,ScLsb4,4
same,SPOT peptide array binding signal intensity,ScMyo3,372
same,SPOT peptide array binding signal intensity,ScMyo5,91
same,SPOT peptide array binding signal intensity,ScNbp2,≤ 0
same,SPOT peptide array binding signal intensity,ScPex13,≤ 0
same,SPOT peptide array binding signal intensity,ScRvs167,≤ 0
same,SPOT peptide array binding signal intensity,ScSho1,3
same,SPOT peptide array binding signal intensity,ScSla1-D1-D2,≤ 0
same,SPOT peptide array binding signal intensity,ScSla1-D3,1.5
same,SPOT peptide array binding signal intensity,SpAbp1-D1,≤ 0
same,SPOT peptide array binding signal intensity,SpBbc1,≤ 0
same,SPOT peptide array binding signal intensity,SpBzz1-D1,237
same,SPOT peptide array binding signal intensity,SpBzz1-D2,1.25
same,SPOT peptide array binding signal intensity,SpCyk3,≤ 0
same,SPOT peptide array binding signal intensity,SpHof1,≤ 0
same,SPOT peptide array binding signal intensity,SpHof1-2,≤ 0
same,SPOT peptide array binding signal intensity,SpHof1-3,0.5
same,SPOT peptide array binding signal intensity,SpHse1,1
same,SPOT peptide array binding signal intensity,SpLsb1,≤ 0
same,SPOT peptide array binding signal intensity,SpLsb4,≤ 0
same,SPOT peptide array binding signal intensity,SpMyo1,49.8
same,SPOT peptide array binding signal intensity,SpNbp2,1.5
same,SPOT peptide array binding signal intensity,SpPex13,≤ 0
same,SPOT peptide array binding signal intensity,SpRvs167,3.33
same,SPOT peptide array binding signal intensity,SpSla1-D1-D2,≤ 0
same,SPOT peptide array binding signal intensity,SpSla1-D3,≤ 0
